# Measured values from PubChem BioAssay (Tox21).
# Values joined by “and” are separate entries in the source; they are usually repeats but may differ in a detail not shown here. Equal entries are not always repeated. Results filed as inconclusive are left out. Where a call stands in place of a potency, no number is given. A structure can be active in one record and inactive in another. Active and inactive are the calls of the source. Unless noted, the call rests on the fitted dose curve; in most records, active means well fitted curve in the direction sought with a large enough effect in the repeat runs; inconclusive means weak or mixed curves; inactive means no such curve, though single readings can be large; an effect the other way counts as inactive or inconclusive.
# What was measured:
# [1] = A CellTox Green Cytotoxicity Assay to monitor cytotoxicity in HepG2 cells - 8 hour (AID 1224890); further: nearly all actives have a fitted effect of over 45% in size
# In short: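 Cytotoxicity was tracked as dead-cell DNA fluorescence in HepG2 cells treated with test compounds at 37 C; each time-point value comes from one kinetic series spanning 0, 8, 16, 24, 32 and 40 h.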
# [2] = qHTS assay to identify small molecule antagonists of the estrogen receptor alpha (ER-alpha) signaling pathway using the BG1 cell line in the presence of 0.1 nM 17-beta-estradiol - cell viability counter screen (AID 1259241); further: nearly all actives have a fitted effect of over 40% in size
# In short: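 Live-cell protease activity (CellTiter-Fluor fluorescence, 30 min) was read in the same wells after VM7Luc4E2 cells had been exposed to compounds with 0.1 nM 17beta-estradiol for 22 hr at 37C.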
# [3] = qHTS assay to identify small molecule antagonists of the androgen receptor (AR) signaling pathway using the MDA cell line in the presence of 0.5 nM R1881 - cell viability counter screen (AID 1259242); further: nearly all actives have a fitted effect of over 45% in size; further: potency means the concentration at half of the fitted maximal effect
# In short: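 Cells seeded at 3,000/well and allowed 5 hr at 37C, 0% CO2 before compound transfer and R1881 (0.5 nM final) addition; 16 hr later, live-cell protease fluorescence indicated cytotoxicity.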
# [4] = qHTS assay to identify small molecule HDAC inhibitors (AID 1259364); further: potency means the concentration at half of the fitted maximal effect;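 further: wild-type HCT-116 cells with endogenous class I/II HDAC activity; nearly all actives have a fitted effect of over 45% in size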
# In short: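 HCT-116 wt cells, 1,500/well, overnight attach. Compounds (DMSO) 2 h, 37 °C. HDAC-Glo I/II, 30 min RT. Luminescence.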
# [5] = qHTS assay to identify small molecule HDAC inhibitors - cell viability counter screen (AID 1259365); further: series mostly up to about 92 µM; nearly all actives have a fitted effect of over 50% in size
# In short: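 HCT-116 (wild type), 1,500 cells/well, overnight 37C/5% CO2; compound in DMSO 2hr; CellTiter-Glo 30min RT; luminescence read.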
# [6] = qHTS assay to identify small molecule agonists of the sonic hedgehog signaling (Shh) pathway - cell viability counter screen (AID 1259366); further: nearly all actives have a fitted effect of over 50% in size; further: potency means the concentration at half of the fitted maximal effect
# In short: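 CellTiter-Fluor fluorescence read-out, 1 hr at 37C, added after 23hr compound exposure. Cells: 3T3 Gli1-Luc, an NIH/3T3 clone with stably integrated Gli1-Luc reporter, plated 4hr before compound.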
# [7] = qHTS assay to identify small molecule agonists of the sonic hedgehog signaling (Shh) pathway (AID 1259368; calls by dose curve; further: nearly all actives have a fitted effect of over 15% in size; further: potency means the concentration at half of the fitted maximal effect)
# In short: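 Following a 24 hr incubation with DMSO-dissolved compounds at 37 C, 5% CO2, Gli1-Luc NIH/3T3-derived cells received luciferase reagent for 30 min at room temperature prior to luminescence measurement.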
# [8] = qHTS assay to identify small molecule antagonists of the sonic hedgehog signaling (Shh) pathway (AID 1259369; calls by dose curve; further: nearly all actives have a fitted effect of over 45% in size; further: potency means the concentration at half of the fitted maximal effect)
# In short: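 Read-out is luminescence from a firefly luciferase gene controlled by the Gli1 response element, in 3T3Gli1-Luc cells pre-incubated 4hr then exposed to compounds and conditioned medium for 24hr.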
# [9] = biological target: Estrogen receptor beta (Homo sapiens) (UniProt Q92731); assay: qHTS assay to identify small molecule agonists of the estrogen receptor beta (ER-beta) signaling pathway (AID 1259377; active means well fitted activation curve with a large enough effect in the signal ratio in the repeat runs, not every such curve was filed as active; the % refers to the signal ratio)
# Estrogen receptor beta (Homo sapiens), sequence (Q92731 whole entry, looked up): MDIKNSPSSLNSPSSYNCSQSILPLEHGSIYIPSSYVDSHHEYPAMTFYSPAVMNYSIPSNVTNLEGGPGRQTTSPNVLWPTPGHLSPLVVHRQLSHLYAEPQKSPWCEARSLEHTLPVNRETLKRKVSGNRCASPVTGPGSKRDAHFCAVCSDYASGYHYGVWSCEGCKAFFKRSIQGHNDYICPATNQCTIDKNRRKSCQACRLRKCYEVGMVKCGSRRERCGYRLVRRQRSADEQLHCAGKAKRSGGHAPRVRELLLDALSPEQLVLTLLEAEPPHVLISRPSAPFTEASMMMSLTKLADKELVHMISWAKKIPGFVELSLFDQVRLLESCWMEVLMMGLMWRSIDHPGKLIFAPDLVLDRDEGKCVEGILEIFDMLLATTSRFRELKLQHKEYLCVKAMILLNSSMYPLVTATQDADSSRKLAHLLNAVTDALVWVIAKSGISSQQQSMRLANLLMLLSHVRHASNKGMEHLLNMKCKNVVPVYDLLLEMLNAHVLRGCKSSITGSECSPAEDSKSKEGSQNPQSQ
# In short: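 Beta-lactamase reporter readout: fluorescence of LiveBLAzer B/G FRET substrate after 2 h at room temperature, following 16 h compound treatment of ER-beta-UAS-bla HEK293T cells at 37C in 2% charcoal-stripped FBS medium.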
# [10] = biological target: Estrogen receptor beta (Homo sapiens) (UniProt Q92731); assay: qHTS assay to identify small molecule antagonists of the estrogen receptor beta (ER-beta) signaling pathway (AID 1259378; active means well fitted inhibition curve with a large enough effect in the signal ratio in the repeat runs, not every such curve was filed as active; the % refers to the signal ratio; further: potency means the concentration at half of the fitted maximal effect)
# In short: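 ER-beta-UAS-bla HEK293T cells in 2% charcoal-stripped FBS medium treated with compound plus 1nM final 17-beta-estradiol for 16 hr at 37C. Beta-lactamase reporter read by FRET substrate fluorescence after 2 hours at room temperature.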
# [11] = qHTS assay to identify small molecule agonists of the estrogen receptor beta (ER-beta) signaling pathway - cell viability counter screen (AID 1259380); further: nearly all actives have a fitted effect of over 30% in size
# In short: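 Compounds dissolved in DMSO were pin-transferred onto ER-beta-UAS-bla HEK293T cells that had settled 6 hr, and exposure ran 16 hr at 37C. Following the reporter read, CellTiter-Glo luminescence after 30 min at room temperature indicated cytotoxicity.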
# [12] = qHTS assay to identify small molecule antagonists of the estrogen receptor beta (ER-beta) signaling pathway - cell viability counter screen (AID 1259382); further: nearly all actives have a fitted effect of over 55% in size; further: potency means the concentration at half of the fitted maximal effect
# In short: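 CellTiter-Glo ATP luminescence measured after the LiveBLAzer read in the same wells; ER-beta-UAS-bla HEK293T cells, 16 hr compound treatment with 1nM 17-beta-estradiol agonist at 37C, 5% CO2.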
# [13] = qHTS assay to identify small molecule agonists or antagonists of the thyroid stimulating hormone receptor (TSHR) signaling pathway - wild type cell line counter screen (AID 1259384; calls by dose curve)
# In short: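 Wild-type Hek293 cells, 800/well, 18 h at 37C, then compound with Ro20-1724 for 30 min RT. cAMP by HTRF (cAMP-d2/anti-cAMP cryptate), 1 h RT, fluorescence read. 15 concentrations, triplicates.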
# [14] = qHTS assay to identify small molecule antagonists of the sonic hedgehog signaling (Shh) pathway - cell viability counter screen (AID 1259367); further: nearly all actives have a fitted effect of over 55% in size; further: potency means the concentration at half of the fitted maximal effect
# In short: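 Tox21 library chemicals were tested on a Gli1-Luc NIH/3T3 clone (2,000 cells/well) stimulated by conditioned medium; viability was quantified as fluorescence from CellTiter-Fluor reagent added at 23 hr.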
# [15] = qHTS assay to identify small molecule agonists of the androgen receptor (AR) signaling pathway in the presence of an antagonist - cell viability counter screen (AID 1259379); further: nearly all actives have a fitted effect of over 25% in size; further: potency means the concentration at half of the fitted maximal effect
# In short: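 Each compound was tested at 15 concentrations on MDA-kb2 cells in the presence of 3.0uM nilutamide. Viability was measured by CellTiter-Fluor fluorescence after a 16 hr incubation at 37C in a CO2-free atmosphere.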
# [16] = biological target: Estrogen receptor (Homo sapiens) (UniProt P03372); assay: qHTS assay to identify small molecule antagonists of the estrogen receptor alpha (ER-alpha) signaling pathway using the BG1 cell line in the presence of 0.1 nM 17-beta-estradiol (AID 1259244); further: nearly all actives have a fitted effect of over 50% in size
# Estrogen receptor (Homo sapiens), sequence (P03372 whole entry, looked up): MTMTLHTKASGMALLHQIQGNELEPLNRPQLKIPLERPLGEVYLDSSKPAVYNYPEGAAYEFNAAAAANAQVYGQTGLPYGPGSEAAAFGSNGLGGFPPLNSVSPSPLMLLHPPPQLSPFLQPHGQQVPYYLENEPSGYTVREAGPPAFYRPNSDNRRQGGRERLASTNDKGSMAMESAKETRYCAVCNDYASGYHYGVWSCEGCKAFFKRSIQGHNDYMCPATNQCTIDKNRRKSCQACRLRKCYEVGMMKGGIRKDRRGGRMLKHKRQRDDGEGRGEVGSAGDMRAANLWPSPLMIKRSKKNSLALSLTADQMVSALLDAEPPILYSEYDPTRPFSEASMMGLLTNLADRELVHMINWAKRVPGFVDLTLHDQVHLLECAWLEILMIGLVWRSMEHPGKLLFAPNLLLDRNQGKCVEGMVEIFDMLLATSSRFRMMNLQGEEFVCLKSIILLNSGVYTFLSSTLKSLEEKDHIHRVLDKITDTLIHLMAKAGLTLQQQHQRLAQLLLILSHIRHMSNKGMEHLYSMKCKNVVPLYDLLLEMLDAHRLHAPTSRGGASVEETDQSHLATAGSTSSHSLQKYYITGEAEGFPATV
# In short: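 Luciferase signal from VM7Luc4E2 ERE-reporter cells, co-dosed with test compound and 0.1 nM final 17beta-estradiol for 22 h, read with ONE-Glo.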
# [17] = qHTS assay to identify small molecule phospholipidosis (PLD) inducers (AID 1259344; active means well fitted curve in the direction sought with a large enough effect; an effect the other way counts as inactive or inconclusive; further: potency means the concentration at half of the fitted maximal effect)
# In short: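 Image-based: LipidTOX Red pit count/intensity per well and per cell; HepG2, 24 h compound at 37 C, PFA fixation, Hoechst counterstain.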
# [18] = biological target: Estrogen receptor (Homo sapiens) (UniProt P03372); assay: qHTS assay to identify small molecule agonists of the estrogen receptor alpha (ER-alpha) signaling pathway in the presence of an antagonist (AID 1259383; calls by dose curve; further: top concentration of the series differs between compounds; nearly all actives have a fitted effect of over 15% in size)
# In short: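 Luminescent ERE-luciferase reporter, VM7Luc4E2 cells (endogenous ER-alpha); 10.0nM ICI-182,780 final; 15-point compound titration; 22hr at 37C; ONE-Glo, 30min RT.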
Structure (SMILES),Potency [1],Potency [2],Potency [3],Potency [4],outcome [5],Potency [6],Potency [7],Potency [8],Potency [9],Potency [10],Potency [11],Potency [12],outcome [13],Potency [14],Potency [15],Potency [16],PLD induction [17],Potency [17],Potency [18]
CCC(C)c1ccccc1O (stereo not drawn),inactive,inactive,inactive,inactive,inactive,inactive,inactive,inactive,inactive,inactive,inactive,inactive,inactive,,,,,,
NNc1ccc(C(=O)O)cc1,inactive,inactive,inactive,2.47 µM (active) and 6.93 µM (active),inactive,inactive,5.5 µM (active),inactive,inactive,inactive,inactive,inactive,inactive,inactive,,,,,
O=c1oc(=O)c2cc3c(=O)oc(=O)c3cc12,inactive,inactive,inactive,inactive,inactive,inactive,inactive,inactive,inactive,inactive,inactive,inactive,,inactive,inactive,,,,
CCCCc1oc2ccccc2c1C(=O)c1cc(I)c(OCCN(CC)CC)c(I)c1,,inactive,,inactive,inactive,43.6 µM (active),inactive,43.6 µM (active) and inactive,inactive,21.9 µM (active) and 26.6 µM (active),,19.5 µM (active) and 26.6 µM (active),inactive,inactive,43.6 µM (active) and 33.5 µM (active),inactive,-0.301% [at 7.66 µM] (inactive),10 µM (active),inactive
CC(C)=CCC/C(C)=C\CO,inactive,inactive,inactive,inactive,inactive,inactive,inactive,inactive,,,inactive,inactive,inactive,inactive,inactive,,,,
NC=O,inactive,inactive,inactive,inactive,inactive,inactive,inactive,inactive,inactive,inactive,inactive,inactive,,inactive,,,,,
O=CCc1ccccc1,inactive,inactive,inactive,inactive,inactive,inactive,inactive,,,,,inactive,inactive,inactive,inactive,,,,
Nc1ccc(S(=O)(=O)Nc2cnc3ccccc3n2)cc1,inactive,inactive,inactive,inactive,inactive,inactive,inactive,inactive,inactive,inactive,inactive,inactive,inactive,,inactive,,,inactive,
O=C=Nc1ccc(Cc2ccc(N=C=O)cc2)cc1,inactive,inactive,inactive,inactive,inactive,inactive,inactive,inactive,inactive,inactive,,inactive,inactive,inactive,,,,,
O=P(O)(O)O,inactive,inactive,inactive,inactive,inactive,inactive,inactive,inactive,inactive,inactive,inactive,inactive,inactive,inactive,,,,inactive,
CC(=O)c1ccccn1,inactive,inactive,inactive,inactive,inactive,inactive,inactive,inactive,,,inactive,inactive,inactive,,,,,,
C/C=C/C(=O)O,inactive,inactive,inactive,inactive,inactive,inactive,inactive,inactive,inactive,inactive,inactive,inactive,inactive,inactive,inactive,,,,
CN(C)c1nc(N(C)C)nc(N(C)C)n1,inactive,inactive,inactive,inactive,inactive,inactive,inactive,inactive,inactive,inactive,inactive,inactive,inactive,,inactive,,,inactive,
C[Si](C)(C)O[Si](C)(C)C,inactive,inactive,inactive,inactive,inactive,inactive,inactive,inactive,inactive,inactive,,inactive,inactive,,inactive,,,inactive,
O=C1c2cccc(O)c2C(=O)c2c(O)cccc21,inactive,inactive,inactive,,inactive,inactive,inactive,inactive,,inactive,,inactive,inactive,inactive,,,,inactive,
CCCCC(CC)COP(=O)(OCC(CC)CCCC)OCC(CC)CCCC (stereo not drawn),inactive,inactive,inactive,inactive,inactive,inactive,inactive,inactive,inactive,inactive,inactive,inactive,inactive,,,,,,
COc1c(Cl)c(Cl)c(Cl)c(Cl)c1Cl,inactive,inactive,inactive,inactive,inactive,inactive,inactive,inactive,inactive,inactive,inactive,inactive,inactive,inactive,inactive,,,,
CCCCCCCCCC(=O)OC,inactive,inactive,inactive,inactive,inactive,inactive,inactive,inactive,inactive,inactive,inactive,inactive,inactive,,,,,,
CC(C)Oc1ccc2c(=O)c(-c3ccccc3)coc2c1,inactive,inactive,inactive,2.37 µM (active),inactive,inactive,,inactive,,,,inactive,inactive,inactive,,,,inactive,
O=C(c1ccc(OCCN2CCCCC2)cc1)c1c(-c2ccc(O)cc2)sc2cc(O)ccc12,inactive,,61.2 µM (active) and inactive,inactive,inactive,24.4 µM (active) and 24.3 µM (active) and 11.9 µM (active),inactive,4.86 µM (active) and 2.73 µM (active) and 8.41 µM (active),,,,54.5 µM (active) and 26.6 µM (active),,24.4 µM (active) and 30.6 µM (active),61.2 µM (active) and 61.1 µM (active) and 26.6 µM (active),,,inactive,
Cc1ncc[nH]1,inactive,inactive,inactive,inactive,inactive,inactive,inactive,inactive,inactive,inactive,,inactive,inactive,,inactive,,,inactive,
c1ccc(Nc2ccccc2)cc1,inactive,inactive,inactive,inactive,inactive,inactive,inactive,inactive,inactive,24.3 µM (active) and inactive,inactive,inactive,inactive,inactive,43.2 µM (active) and inactive,,,,
CCCCC/C=C/C=C/C=O,inactive,inactive,inactive,inactive,inactive,inactive,inactive,inactive and 34.4 µM (active),inactive,inactive,,inactive,inactive,,,,,,
